We go through 29 molecules from PubChem BioAssay (EPA / NIEHS).

Assay [1] addresses Bile acid receptor (Homo sapiens) (UniProt Q96RI1). The experiment in a line: ATG_IR1_CIS: Attagene CIS-FACTORIAL HepG2 Assay for human Nuclear Receptor Subfamily 1 Group H Member 4 (NR1H4), IR1 submotif (AID 2282946). As to conditions: IR1 reporter transcription, actives raise or lower the signal. In short, it runs like this: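 Cells (human HepG2) carry transiently transfected cis-promoter reporter transcription units. Compounds are incubated 24 h, total RNA is reverse-transcribed and amplified, and labelled fragments are resolved by capillary electrophoresis. Curves use DMSO as baseline.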

Assay [2] can be described thus: ATG_GRE_CIS: Attagene CIS-FACTORIAL HepG2 Assay for human Glucocorticoid Response Elements (GRE) (AID 2282947). The following applies: HepG2 GRE cis-reporter, Attagene multiplex mRNA; actives raise or lower the signal. In short, it runs like this: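 Assay uses human hepatoma HepG2 cells transfected with cis-promoter reporter units, exposed 24 h. mRNA from reporters detected by RT-PCR plus capillary electrophoresis; DMSO serves as negative control and baseline.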

Assay [3] is described as follows: ATG_M_32_CIS: Attagene CIS-FACTORIAL HepG2 Assay for M32 Transcription Factor (Internal Marker) (AID 2282949).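 Further: background control marker of the multiplexed CIS panel rather than a real target.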 As to conditions: HepG2 Attagene cis-factorial M32 reporter, mRNA; actives raise or lower the signal. In outline:
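Following 24 h chemical exposure of HepG2 cells transiently expressing cis-promoter reporter constructs, reporter transcript levels were determined by RT-PCR with fluorescent labelling and capillary electrophoresis, then fitted bidirectionally against DMSO.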

The nature of assay [4]: ATG_M_06_CIS: Attagene CIS-FACTORIAL HepG2 Assay for M06 Transcription Factor (Internal Marker) (AID 2282950). The following applies: HepG2 Attagene CIS-FACTORIAL M06 internal marker reporter; actives raise or lower the signal. In short, it runs like this: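 Read-out is fluorescence of labelled reporter cDNA fragments resolved by capillary electrophoresis after RT-PCR. Cells: HepG2 carrying transfected cis-promoter reporter units, treated 24 h. Gain or loss of signal fitted relative to DMSO.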

The target of assay [5] is Hypoxia-inducible factor 1-alpha (Homo sapiens) (UniProt Q16665). The experiment in a line: ATG_HIF1a_CIS: Attagene CIS-FACTORIAL HepG2 Assay for human Hypoxia Inducible Factor 1 (HIF1A) (AID 2282951). The following applies: HepG2 Attagene cis-factorial HIF1a reporter transcription; actives raise or lower the signal. In outline: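 Endogenous-TF cis reporter readout, human HepG2 cells, 24 h incubation; mRNA detected via RT-PCR and capillary electrophoresis fluorescence; DMSO-normalised bidirectional fitting.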
Chain of Hypoxia-inducible factor 1-alpha (Homo sapiens) (Q16665 whole entry, looked up): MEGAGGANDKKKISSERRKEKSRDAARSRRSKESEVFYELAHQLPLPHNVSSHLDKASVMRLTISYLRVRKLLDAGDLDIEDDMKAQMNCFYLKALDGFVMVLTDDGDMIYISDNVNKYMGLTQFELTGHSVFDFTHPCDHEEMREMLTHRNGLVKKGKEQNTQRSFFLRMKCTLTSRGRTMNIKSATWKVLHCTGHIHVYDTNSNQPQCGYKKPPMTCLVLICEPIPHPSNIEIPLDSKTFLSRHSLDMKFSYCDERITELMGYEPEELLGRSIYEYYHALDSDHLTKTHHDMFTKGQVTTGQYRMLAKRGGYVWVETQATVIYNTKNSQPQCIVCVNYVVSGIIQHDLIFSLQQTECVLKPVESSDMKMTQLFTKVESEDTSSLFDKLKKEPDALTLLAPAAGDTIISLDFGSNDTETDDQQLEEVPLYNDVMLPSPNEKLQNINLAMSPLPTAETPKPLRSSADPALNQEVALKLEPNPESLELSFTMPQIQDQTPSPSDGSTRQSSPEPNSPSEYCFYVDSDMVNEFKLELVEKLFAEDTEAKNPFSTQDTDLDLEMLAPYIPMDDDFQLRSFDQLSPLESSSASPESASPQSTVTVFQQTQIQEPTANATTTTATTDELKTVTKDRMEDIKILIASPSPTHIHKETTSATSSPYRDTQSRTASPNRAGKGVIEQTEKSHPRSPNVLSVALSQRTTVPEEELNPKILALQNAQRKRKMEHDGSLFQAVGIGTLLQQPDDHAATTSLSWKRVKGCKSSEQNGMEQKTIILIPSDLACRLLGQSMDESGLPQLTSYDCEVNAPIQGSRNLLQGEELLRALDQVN

Assay [6] concerns the target Hepatocyte nuclear factor 6 (Homo sapiens) (UniProt Q9UBC0). The experiment in a line: ATG_HNF6_CIS: Attagene CIS-FACTORIAL HepG2 Assay for human Hepatocyte Nuclear Factor 6 (HNF6) (AID 2282952). As to conditions: HepG2 Attagene cis-factorial HNF6 reporter transcription; actives raise or lower the signal. In outline: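 Multiplexed mRNA reporter assay in transfected HepG2; 24 h dosing; RT-PCR plus capillary electrophoresis fluorescence; DMSO-referenced bidirectional curve fitting.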

A short description of assay [7]: ATG_MRE_CIS: Attagene CIS-FACTORIAL HepG2 Assay for human Metal Responsive Element (MRE) (AID 2282954). The following applies: HepG2 MRE cis-reporter transcription, Attagene multiplex; actives raise or lower the signal. In short, it runs like this: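 After a 24 h chemical exposure, transiently transfected HepG2 cells yield RNA whose reporter sequences are amplified, FAM-labelled and sized by capillary electrophoresis. Curves are fitted bidirectionally relative to DMSO.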

A short description of assay [8]: ATG_PBREM_CIS: Attagene CIS-FACTORIAL HepG2 Assay for human Phenobarbital-responsive Enhancer Module (PBREM) (AID 2282955). The following applies: HepG2 PBREM cis-reporter, Attagene multiplexed transcription; actives raise or lower the signal. In outline: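 Readout: reporter mRNA, fluorescent RT-PCR fragments separated by capillary electrophoresis. System: HepG2 transiently transfected with cis-regulated reporter units. Exposure: 24 h. Analysis: bidirectional, DMSO baseline.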

The nature of assay [9]: ATG_ISRE_CIS: Attagene CIS-FACTORIAL HepG2 Assay for human Interferon Regulatory Factor 1 (IRF1) binding to an Interferon-Stimulated Response Element (ISRE) (AID 2282948). The following applies: HepG2 ISRE cis-reporter (Attagene), mRNA transcription readout; actives raise or lower the signal. In short, it runs like this: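 Transfected HepG2 (multiple reporter transcription units, cis elements) dosed 24 h. RNA → oligo(dT) RT → PCR → 6-FAM primer extension → HpaI → CE. DMSO = negative control/baseline.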

Assay [10] has as its target Heat shock factor protein 1 (Homo sapiens) (UniProt Q00613). As to the kind of experiment: ATG_HSE_CIS: Attagene CIS-FACTORIAL HepG2 Assay for human Heat Shock Transcription Factor 1 (HSE) (AID 2282953). As to conditions: HepG2 HSE cis-reporter, Attagene RNA transcription; actives raise or lower the signal. In outline: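 HepG2, transient MRTU transfection, cis-promoter reporters (endogenous TF activity). 24 h compound. RNA → oligo(dT) RT → PCR → 6-FAM primer extension → HpaI cut → CE. Bidirectional fit vs DMSO.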

“And” between values parts separate entries of the source, which are not always exact repeats. Equal values may be shown once. Some compounds were tested as several samples or in several runs, with calls that do not always agree. The source made the active and inactive calls. How the source made its calls: active means hit-call score of the fitted dose curve at least 0.9, where 1 is the maximum; inactive means score below 0.9.

Chain of Bile acid receptor (Homo sapiens) (Q96RI1 whole entry, looked up, the tested form may be a part): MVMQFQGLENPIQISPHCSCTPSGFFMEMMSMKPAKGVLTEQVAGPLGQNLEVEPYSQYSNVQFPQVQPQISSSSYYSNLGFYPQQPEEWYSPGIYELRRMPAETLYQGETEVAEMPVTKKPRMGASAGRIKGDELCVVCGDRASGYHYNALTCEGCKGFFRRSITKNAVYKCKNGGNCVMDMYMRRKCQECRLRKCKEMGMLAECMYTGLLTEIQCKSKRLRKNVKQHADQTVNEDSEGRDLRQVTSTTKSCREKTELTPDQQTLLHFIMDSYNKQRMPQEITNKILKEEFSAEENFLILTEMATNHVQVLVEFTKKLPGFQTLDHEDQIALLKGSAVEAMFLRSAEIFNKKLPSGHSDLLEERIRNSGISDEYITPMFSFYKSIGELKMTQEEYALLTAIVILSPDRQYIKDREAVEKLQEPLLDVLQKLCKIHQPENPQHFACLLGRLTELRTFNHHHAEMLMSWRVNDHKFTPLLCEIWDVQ
Chain of Heat shock factor protein 1 (Homo sapiens) (Q00613 whole entry, looked up): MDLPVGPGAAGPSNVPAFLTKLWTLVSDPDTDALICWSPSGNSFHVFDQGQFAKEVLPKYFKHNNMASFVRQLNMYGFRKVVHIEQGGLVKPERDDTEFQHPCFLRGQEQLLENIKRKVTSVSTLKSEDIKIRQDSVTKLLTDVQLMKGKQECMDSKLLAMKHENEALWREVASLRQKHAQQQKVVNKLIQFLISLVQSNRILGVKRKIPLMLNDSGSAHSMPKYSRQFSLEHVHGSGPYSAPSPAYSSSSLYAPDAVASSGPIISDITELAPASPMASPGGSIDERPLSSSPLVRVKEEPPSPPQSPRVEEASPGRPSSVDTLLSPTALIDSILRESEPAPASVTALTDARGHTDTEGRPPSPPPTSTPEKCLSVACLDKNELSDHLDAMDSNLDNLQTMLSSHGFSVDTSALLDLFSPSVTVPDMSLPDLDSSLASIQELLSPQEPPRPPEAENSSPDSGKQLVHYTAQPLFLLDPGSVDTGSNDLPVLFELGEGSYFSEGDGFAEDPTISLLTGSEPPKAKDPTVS
Chain of Hepatocyte nuclear factor 6 (Homo sapiens) (Q9UBC0 whole entry, looked up): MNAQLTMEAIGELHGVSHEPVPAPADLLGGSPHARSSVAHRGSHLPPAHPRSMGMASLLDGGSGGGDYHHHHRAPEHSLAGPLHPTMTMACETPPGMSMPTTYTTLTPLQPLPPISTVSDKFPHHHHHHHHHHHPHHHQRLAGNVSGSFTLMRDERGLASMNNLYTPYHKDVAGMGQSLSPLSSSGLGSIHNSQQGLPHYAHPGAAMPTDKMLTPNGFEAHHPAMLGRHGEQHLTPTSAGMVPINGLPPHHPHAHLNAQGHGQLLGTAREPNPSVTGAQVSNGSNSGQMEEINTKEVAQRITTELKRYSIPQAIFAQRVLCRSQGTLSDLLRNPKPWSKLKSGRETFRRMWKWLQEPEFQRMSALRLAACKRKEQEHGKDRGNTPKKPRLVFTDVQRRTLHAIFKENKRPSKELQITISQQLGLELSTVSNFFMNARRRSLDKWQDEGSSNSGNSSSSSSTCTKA

For the molecule `C[C@H]1O[C@@H](O[C@H]2[C@@H](O)C[C@H](O[C@H]3[C@@H](O)C[C@H](O[C@H]4CC[C@@]5(C)[C@H](CC[C@@H]6[C@@H]5CC[C@]5(C)[C@@H](C7=CC(=O)OC7)CC[C@]65O)C4)O[C@@H]3C)O[C@@H]2C)C[C@H](O)[C@@H]1O`, the call in assay [1], in assay [3], in assay [4], in assay [5], in [7] and in assay [8] was inactive. Also, the AC50 (as a rule, the midpoint of the concentration-response curve, whichever way the signal moves) is 0.123 µM (active) in assay [2] and 0.0564 µM (active) in assay [6].
Take `CC1(C)CCC(Cc2ccc(Cl)cc2)C1(O)Cn1cncn1` (stereo not drawn): the outcome in [1], in [9], in assay [3], in [4], in assay [5] and in assay [6] was inactive. Further, the result in assay [10] and in assay [7] was inactive. Also, in [8], the AC50 is 24.2 µM (active).
As for `CCOC(=O)CP(=O)(OCC)OCC`, the result in [1], in [9], in assay [3], in assay [4], in assay [6] and in assay [10] was inactive. Further, in assay [7], the molecule was called inactive. Further, the AC50 in assay [5] is 0.0931 µM (active).
With `CCOC(=O)/C=C(C)/C=C/C[C@@H](C)CCCC(C)C`, the AC50 in assay [1] is 41 µM (active); in assay [2], 74.7 µM (active); in assay [3], 157 µM (active); in assay [5], 24.4 µM (active); in assay [6] it was 176 µM (active); in [10], 62.9 µM (active). For the same molecule, the AC50 in assay [7] is 174 µM (active); in [8] it was 182 µM (active). Further, the molecule was called inactive in [4].
On to `NNC(=S)NN`, for which the call in assay [9], in assay [3], in assay [4], in assay [5], in assay [6] and in assay [10] was inactive. Moreover, in assay [7], the outcome was inactive.
On to `O=[N+]([O-])c1ccc(O)c([N+](=O)[O-])c1`, for which the outcome in assay [9], in [3], in assay [4], in [5], in assay [6] and in assay [10] was inactive. In addition, the outcome in assay [7] and in assay [8] was inactive.
Turning to `CCCCCCCCSC(=O)Oc1cc(Cl)nnc1-c1ccccc1`, the AC50 in assay [9] was 164 µM (active). Moreover, the call in [3], in assay [4], in [5], in assay [6], in assay [10] and in assay [7] was inactive.
Consider `N#Cc1ccccn1`, for which the outcome in assay [3], in [4], in assay [5], in assay [6], in [7] and in assay [8] was inactive.
`Cc1ccc(N)cc1Cl`: the molecule was called inactive in assay [9], in assay [3], in assay [4], in [5], in assay [6] and in [10]. Also, the result in assay [7] and in assay [8] was inactive.
Consider `C[C@]12CC[C@H](O)CC1=CC[C@@H]1[C@@H]2CC[C@]2(C)C(=O)CC[C@@H]12`, for which the outcome in assay [2], in assay [9], in assay [3], in [4], in assay [10] and in [7] was inactive. Further, the outcome in assay [8] was inactive.
As for `COc1cc(-c2ccc(N)c(OC)c2)ccc1N`, the AC50 was 53.6 µM (active) in assay [9]; 49.7 µM (active) and 57.9 µM (active) in [7]; 29.2 µM (active) in assay [8]. In addition, the call in assay [9], in assay [3], in [4], in assay [5], in [6] and in [10] was inactive. Moreover, the result in assay [8] was inactive.
As to `CCOP(=S)(OCC)SCSP(=S)(OCC)OCC`, the molecule was classed as inactive in [2], in assay [9], in assay [3], in [4], in [5] and in assay [10]. The result in [7] was inactive. Besides, in assay [8], the AC50 is 1.06 µM (active).
`Cc1cc(Cl)ccc1O[C@H](C)C(=O)O`: the result in assay [3], in [4], in assay [5], in [6], in assay [10] and in assay [7] was inactive. For the same molecule, the outcome in [8] was inactive.
For the molecule `CCOP(=O)(CN(CCO)CCO)OCC`, the call in assay [2], in assay [3], in [4], in assay [5], in [10] and in assay [7] was inactive.
With `Clc1nc(Cl)nc(Cl)n1`, the call in [2], in [3], in assay [4], in assay [5], in assay [6] and in [7] was inactive. The result in assay [8] was inactive. Also, the AC50 in assay [10] is 144 µM (active).
`C1CCC(NC2CCCCC2)CC1`: the result in assay [2], in assay [3], in [4], in assay [5], in assay [6] and in [10] was inactive. Further, the result in [7] and in assay [8] was inactive.
Turning to `COc1cc2c(cc1OC)[C@@]13CCN4CC5=CCO[C@H]6CC(=O)N2[C@H]1[C@H]6[C@H]5C[C@H]43`, the molecule was classed as inactive in [9], in assay [3], in assay [4], in assay [6], in [10] and in assay [7]. Besides, the outcome in assay [8] was inactive. Moreover, the AC50 in assay [5] was 30.3 µM (active).
With `O=C(O)C(Cl)(Cl)Cl`, the result in assay [9], in assay [3], in [4], in [5], in assay [10] and in assay [7] was inactive. The result in assay [8] was inactive.
Consider `Nc1cccc2ccccc12`, for which the molecule was classed as inactive in assay [9], in [3], in assay [4], in [6], in assay [10] and in [7]. Further, the result in assay [8] was inactive. Besides, the AC50 in assay [5] is 165 µM (active).
As to `C=CCc1ccc(OC)cc1`, the result in [9], in [3], in assay [4], in [5], in [6] and in assay [10] was inactive. In addition, the result in assay [7] and in assay [8] was inactive.
For `COP(=S)(OC)Oc1ccc(Sc2ccc(OP(=S)(OC)OC)cc2)cc1`, the molecule was called inactive in assay [9], in assay [3], in assay [4] and in assay [6]. Besides, the AC50 in assay [5] is 39.3 µM (active); in assay [10], 27 µM (active); in assay [7], 57.7 µM (active); in [8], 8.08 µM (active).
With `CCOC(=O)Nc1cccc(OC(=O)Nc2ccccc2)c1`, the call in assay [2], in assay [3], in assay [4], in assay [5], in [10] and in [7] was inactive. The result in assay [8] was inactive.
Take `C[C@H]1CCCC(=O)CCC/C=C/c2cc(O)cc(O)c2C(=O)O1`: the AC50 was 16.8 µM (active) in assay [9], 23.7 µM (active) in [10], 33.1 µM (active) in assay [7] and 5.35 µM (active) in [8]. The call in [3], in [4], in assay [5] and in [6] was inactive.
Turning to `c1ccc(N=NNc2ccccc2)cc1`, the molecule was called inactive in assay [9], in assay [3], in assay [4], in assay [5], in [6] and in [8]. The AC50 in assay [10] was 151 µM (active); in [7] it was 100 µM (active).
Regarding `Cc1ccccc1N`, the call in assay [3], in assay [4], in [5], in assay [6], in assay [10] and in [7] was inactive. Further, the outcome in [8] was inactive.
Take `COC(=O)c1sccc1S(=O)(=O)NC(=O)Nc1nc(C)nc(OC)n1`: the molecule was called inactive in assay [2], in assay [3], in assay [4], in assay [5], in assay [6] and in assay [10]. In addition, the result in assay [7] and in assay [8] was inactive.
Regarding `COc1ccc(C=O)cc1OC`, the molecule was called inactive in assay [9], in assay [3], in [4], in [5], in [6] and in assay [10]. For the same molecule, the molecule was classed as inactive in assay [7] and in assay [8].
Take `CC(C)c1cccc(C(C)C)c1O`: the molecule was classed as inactive in assay [9], in [3], in assay [4], in assay [10], in assay [7] and in assay [8].
As to `CC1(C)Cc2cccc(O)c2O1`, the result in assay [9], in assay [3], in assay [4], in assay [5], in [6] and in assay [10] was inactive. Moreover, the result in [7] and in assay [8] was inactive.
